Bioassay records (PubChem BioAssay)
RECQ1 inh: RECQ1 (human) helicase inhibition. Potency, µM (doses to about 57.3 µM), for the others: at the top dose activity, negative = inhibition, usual class: inhibitors. hit rate 0.54% among 240,000. RECQ1 DNA unwinding, red fluorescence kinetic read. AID 2549;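 further: plate controls were vehicle for no effect and no enzyme for full effect; nearly all actives have a fitted effect of over 30% in size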
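RECQ1T1 50 nM; forked duplex (20 bp + 30-nt ss tails) 200 nM, ATP 2 mM final; pH 8.0, 2 mM MgCl2, 2.5 ug/ml poly(dI-dC); 15 min compound preincubation; discontinuous kinetic read over 2 h at RT.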
KAT2A inh: blocks human GCN5L2 histone acetyltransferase; hit rate 0.21% among 390,000; Q92830; Potency, µM (top dose mostly 58.9 µM), inactives show top-dose activity change, negative = inhibition, actives largely listed as inhibitors; GCN5L2 HAT assay, ThioGlo1 CoA-SH fluorescence
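ThioGlo1-coupled HAT assay: 20nM GCN5L2, 70uM acetyl-CoA, 75uM H3(1-25) peptide, pH 7.5. Fluorescence read at 340/540nm at start and after 20 min at room temperature.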
APE1 inh: blocks human APE1 abasic DNA cleavage; P27695; recombinant APE1, TAMRA/BHQ-2 abasic DNA cleavage fluorescence; Potency, µM (highest dose often 65.8 µM), without a hit: at the top dose activity change, negative = inhibition, hits mostly inhibitors; hit rate 0.35% among 350,000; AID 2517;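 further: plate controls were vehicle for no effect and reference inhibitor for full effect; nearly all actives have a fitted effect of over 55% in size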
Target sequence (P27695 whole entry, looked up): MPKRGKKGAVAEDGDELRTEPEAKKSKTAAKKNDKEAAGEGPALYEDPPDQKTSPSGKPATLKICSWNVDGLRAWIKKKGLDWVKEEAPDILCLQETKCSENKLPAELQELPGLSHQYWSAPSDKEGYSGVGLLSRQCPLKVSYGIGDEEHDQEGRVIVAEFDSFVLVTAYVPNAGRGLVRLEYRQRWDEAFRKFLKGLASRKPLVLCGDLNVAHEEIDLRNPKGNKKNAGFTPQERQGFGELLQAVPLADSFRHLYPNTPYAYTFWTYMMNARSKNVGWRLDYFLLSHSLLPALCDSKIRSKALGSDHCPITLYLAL
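Compound pre-exposure to 0.75 nM APE1, 15 min at ambient temperature. Reaction initiated with 50 nM TAMRA/BHQ-2 THF substrate, read immediately in kinetic mode, 525 nm excitation, 598 nm emission.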
BLM helicase inh: inhibitors of human Bloom syndrome helicase BLM; recombinant BLM DNA unwinding, fluorescence dequenching; Potency, µM (titrated, usually from 56.1 µM), for inactives: at the top dose activity change, negative = inhibition, actives largely listed as inhibitors; hit rate 0.2% among 350,000; AID 2528;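 further: plate controls were vehicle for no effect and no enzyme for full effect; nearly all actives have a fitted effect of over 35% in size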
KDM4E inh: JMJD2E (human) inhibition. B2RXH2. JMJD2E catalytic domain, FDH-coupled NADH fluorescence (FDH is formaldehyde dehydrogenase). Potency, µM (highest dose often 57.1 µM), for the others: at the highest dose activity change, negative = inhibition, hits mostly inhibitors. hit rate 1.6% among 230,000; active means well fitted inhibition curve with a large enough effect, not every such curve was filed as active; inconclusive means small, poorly fitted or top-dose-only effect, or another doubt; inactive means no such curve, though single readings can be large or run the other way;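 further: 0% = wells with enzyme and -100% = buffer wells without enzyme; nearly all actives have a fitted effect of over 50% in size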
Target sequence (B2RXH2 1-337 limits assumed): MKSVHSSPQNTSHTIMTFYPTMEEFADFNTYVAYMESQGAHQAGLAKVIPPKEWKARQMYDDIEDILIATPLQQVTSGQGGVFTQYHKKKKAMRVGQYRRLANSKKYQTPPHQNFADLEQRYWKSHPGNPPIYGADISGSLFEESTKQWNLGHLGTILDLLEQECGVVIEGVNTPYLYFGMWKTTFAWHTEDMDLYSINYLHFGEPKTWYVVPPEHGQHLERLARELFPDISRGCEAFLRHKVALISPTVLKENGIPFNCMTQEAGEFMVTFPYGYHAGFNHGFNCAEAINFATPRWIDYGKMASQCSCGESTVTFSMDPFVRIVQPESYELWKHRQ
L3MBTL1 inh: blocks human L3MBTL1; Potency, µM (titrated, usually from 57.1 µM), inactives show top-dose activity, negative = inhibition, most hits filed as inhibitors; Q9Y468; AlphaScreen L3MBTL1–H3K9me1 peptide binding; hit rate 0.66% among 230,000; AID 485360; further: nearly all actives have a fitted effect of over 60% in size
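L3MBTL1 (50 nM) pre-complexed 30 min with biotinylated H3(1-15)K9me1 peptide (75 nM), then compounds added for 30 min at room temperature; AlphaScreen streptavidin donor/nickel chelate acceptor beads (10 ug/mL final) read after 30 min dark incubation.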
* marks the source's active call; other numbers are inactive results; i = inactive; ? = inconclusive; nt = not tested or not shown; [ ] = remark or other dose. The full list was thinned out, with hits kept by preference. Unless noted, the call rests on the fitted dose curve; in most records, active means well fitted curve in the direction sought with a large enough effect; inconclusive means small, poorly fitted or top-dose-only effect, or another doubt; inactive means no such curve, though single readings can be large; an effect the other way counts as inactive or inconclusive. Unless noted, on the % scale 0 is the no-effect control and ±100 the full control effect; potency means the concentration at half of the fitted maximal effect.

SMILES | RECQ1 inh | KAT2A inh | APE1 inh | BLM helicase inh | KDM4E inh | L3MBTL1 inh
COc1ccc(C2=Nn3c(nnc3-c3cccc(OC)c3)SC2)cc1 | -1% | nt | -5% | 1% | nt | nt
Oc1ccc2c(c1)C1CCCC1(N1CCOCC1)O2 (centres undefined) | -32% | -20% | ? | -2% | 16µM* | 32µM*
O=S(=O)(c1ccc2ccccc2c1)N1CCN(CCO)CC1 | nt | 0% | 6% | 0% | nt | nt
C=CCn1c(NC(=O)c2ccccc2Cl)c(C#N)c2nc3ccccc3nc21 | ? | 1% | -5% | 1µM* | ? | ?
Nc1ncnc2c1ncn2CCOCP(=O)(O)O | nt | 3% | nt | -11% | nt | nt
CC(C)(C)c1nnc(N/N=C/c2cc(Br)ccc2O)n(N)c1=O | -20% | -4% | 5% | -8% | 22µM* | ?
Cc1ccc(-c2ccc(CCC(=O)O)n2NC(=O)c2cccs2)cc1 | 5% | -13% | -10% | -4% | 6% | 40µM*
Cc1ccc2[nH]c(C)c(CC(=O)O)c2c1 | i | -1% | 13% | -4% | 22µM* | nt
CC(C)C(=O)N(c1cc2sc(=O)oc2c2ccccc12)S(=O)(=O)c1cccs1 | -6% | -29% | -3% | -8% | 10µM* | nt
Cc1cc(C)c(NC(=O)CCN2C(=O)c3ccccc3Sc3ncccc32)c(C)c1 | nt | -14% | nt | 4% | nt | nt
Cc1cc(C(=O)NNC(=O)/C=C/c2ccco2)c(C)o1 | nt | -6% | -32% | nt | nt | 7.9µM*
CC[C@]12c3[nH]c4cc(-c5ccco5)ccc4c3CCN1C(=O)[C@@H](CC(=O)NCCC1=CCCCC1)C[C@@H]2C(=O)N1CCN(C(=O)c2ccco2)CC1 | nt | ? | -14% | nt | nt | 20µM*
CCCc1nnc(NC(=O)CCC(=O)N2CCN(Cc3ccc(Cl)cc3)CC2)s1 | nt | -18% | 31% | 2% | nt | nt
O=C(Oc1c(CN2CCOCC2)cc(Cl)c2cccnc12)c1ccccc1 | -4% | -9% | 9% | -1% | -20% | nt
Cc1ccccc1NC(=O)/C(C#N)=C\c1cc(C)n(-c2ccc(C(=O)O)cc2)c1C | -8% | -22% | ? | -4% | 20µM* | nt
Fc1ccc(Nc2ccc3ccccc3n2)c(F)c1 | -20% | -11% | 0% | -3% | 22µM* | nt
O=C(c1cc2cc([N+](=O)[O-])ccc2oc1=O)n1cccn1 | i | -12% | -1% | 0% | -10% | 40µM*
O=C1NCC(O)=C1C=Nc1ccccc1O | i | -14% | 5% | -2% | 18µM* | 8%
CCOC(=O)c1ccccc1O | nt | 0% | nt | 3% | nt | nt
CCCCC(C(=O)O)C(C)CC(=O)NNC(=O)c1ccco1 (centres undefined) | -6% | 7% | 11% | 6% | 5% | -27%
COc1ccc(-c2nnc3n2N=C(c2c(OC)cccc2OC)CS3)cc1OC | -14% | nt | -2% | -4% | nt | nt
O=C(O)c1cccc(-c2noc(-c3ccccc3F)n2)c1 | nt | -4% | nt | 2% | nt | nt
CCCn1c(CCC(=O)O)nc2cc(S(=O)(=O)N(CC)CC)ccc21 | i | 24% | -4% | 2% | -11% | nt
O=C(Sc1cccc2cccnc12)c1ccc(F)cc1 | -9% | -5% | 21% | -3% | ? | 4.5µM*
CCn1cc(/C=C(\NC(=O)c2ccc(C)cc2)C(=O)NCCCn2ccnc2)c2ccccc21 | nt | -6% | nt | 1% | nt | nt
SMILES | RECQ1 inh | KAT2A inh | APE1 inh | BLM helicase inh | KDM4E inh | L3MBTL1 inh
CC[C@H]1OC(=O)[C@H](C)[C@@H](O[C@H]2C[C@@](C)(OC)[C@@H](O)[C@H](C)O2)[C@H](C)[C@@H](O[C@@H]2O[C@H](C)C[C@H](N(C)C)[C@H]2O)[C@](C)(O)C[C@@H](C)/C(=N\OCOCCOC)[C@H](C)[C@@H](O)[C@]1(C)O | nt | nt | 7%[21 µM] | nt | nt | nt
COc1ccc(COC(=O)N/N=C2/C[C@@H](O)[C@@H](O)[C@@H]3[C@H]4C(=O)N(c5ccc(F)cc5F)C(=O)[C@@H]4CC[C@@H]23)cc1 | 8%[11.5 µM] | nt | 37%[12.4 µM] | -12%[12.4 µM] | nt | nt
COC(=O)Cc1c(C)c2cc3c(c(C)c2oc1=O)OCN(CCc1ccccc1F)C3 | nt | ? | nt | 2% | nt | nt
COc1ccccc1-c1cc(-c2ccc(O)cc2)nc(N)c1C#N | nt | -8% | 27µM* | 32µM* | nt | nt
CN=c1scc(-c2cccs2)n1/N=C/c1ccc(O)c(O)c1O | 6.3µM* | 0% | 6.3µM* | -18% | 14µM* | 14µM*
Cc1occc1C(=O)NNC(=O)C(c1ccccc1)c1ccccc1 | 19% | -5% | -3% | -3% | 4% | -8%
CCc1ccc(CNCc2c(C(=O)O)n(Cc3ccc(C)cc3)c3cc(C)ccc23)cc1 | nt | -9% | nt | -6% | nt | nt
O=C(O)c1ccc(CSc2nnc(-c3cccc([S+](=O)([O-])N4CCCC4)c3)n2-c2ccccc2)cc1 | nt | nt | 5% | nt | nt | nt
COc1ccc(OC)c2sc(N(CCCN(C)C)C(=O)c3ccc(S(=O)(=O)N4CCc5ccccc5C4)cc3)nc12 | nt | -4% | 30µM* | nt | nt | 2%
Cn1ccc2cc(-c3ccc4ncnc(NCc5cccc(F)c5)c4c3)ccc21 | nt | -9% | 16% | nt | nt | -7%
Nc1nc(NCCOCCO)nc(N2CCCCCC2)c1[N+](=O)[O-] | nt | -15% | 5% | -2% | nt | nt
O=C1C=C(c2ccc3cc[nH]c3c2)C[C@@H](c2ccc3c(c2)OCO3)C1 | nt | -20% | 12µM* | nt | nt | 32µM*
CCOc1ccc(NC(=O)Nc2ccc3nsnc3c2)cc1 | i | -1% | ? | -5% | -8% | -1%
CCCCN(C)C1=CC2=CC(=C(C#N)C#N)CCC2CC1 (centres undefined) | 14µM* | -5% | 6% | 13µM* | 0% | 6%
O=C(N/N=C/c1ccc([N+](=O)[O-])s1)c1cccc(Br)c1 | -10% | -9% | 22µM* | -17% | 3% | -4%
O=C1Nc2ccccc2C1Cc1ccc(Br)cc1 (centres undefined) | nt | -1% | nt | -2% | nt | nt
COc1ccc(N2C(=O)CSC2c2ccc(F)cc2)cc1 (centres undefined) | nt | -9% | 0% | 0% | nt | nt
NC(=O)C1CCN(c2nc(-c3ccccc3[N+](=O)[O-])cs2)CC1 | nt | nt | 14% | nt | nt | nt
O=C(N/N=C/c1cn(Cc2cccc(F)c2)c2ccccc12)c1cc(O)cc(O)c1 | nt | -25% | 1.5µM* | -1% | nt | nt
